Structures can show the parent of a compound that is named as a salt. ± gives the standard deviation of the averaged measurements.
How the values were obtained:
Experiment in all cases: growth (OD600 after 10 h); higher = more growth (less inhibition)
[1] = system: E. coli TESEC Alr+ wild-type control; details: compound 0.1 mM; raw OD600 reference: median of DMSO wells 0.241, cell-free background 0.041
Description: (§1)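 TESEC Mtb Alr E. coli, or the Alr+ wild-type control, in 384-well plates with Prestwick library compounds at 0.1 mM and 1% DMSO, across arabinose induction levels of 1E3 to 1E7 nM. Growth is read as OD600 after 10 h at 37 °C in triplicate biological replicates.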

[2] = system: E. coli TESEC Mtb Alr; details: compound 0.1 mM
Description: as §1

[3] = system: E. coli TESEC Mtb Asd; details: compound 0.1 mM
Description: (§2)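 TESEC E. coli strains in which the native enzyme is deleted and replaced by arabinose-inducible Mtb Asd, DapB, CysH or TrpD, each grown in its selective medium. Strains were screened against the Prestwick library at 0.1 mM and 1% DMSO in 384-well format at low and high arabinose induction. Growth is read as OD600 after 10 h in triplicate.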

[4] = system: E. coli TESEC Mtb DapB; details: compound 0.1 mM
Description: as §2

[5] = system: E. coli TESEC Alr+ wild-type control; details: compound 0.1 mM; raw OD600 reference: median of DMSO wells 0.49, cell-free background 0.052
Description: (§3)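 TESEC Mtb Alr E. coli (ΔaraC ΔtolC ΔentC Δalr ΔdadX, arabinose-inducible Mtb Alr) or the Alr+ wild-type control strain, grown in defined M9-fructose medium without D-alanine in 96-well plates with Prestwick library compounds at 0.1 mM and 1% DMSO. Low Alr induction is 0.1 µM arabinose and high induction is 10 mM arabinose.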

[6] = system: E. coli TESEC Mtb Alr; details: compound 0.1 mM; remark: listed apart in the source
Description: as §3

[7] = arabinose 1000 nM, raw OD600 reference: median of DMSO wells 0.294, cell-free background 0.041
[8] = arabinose 10000 nM, raw OD600 reference: median of DMSO wells 0.264, cell-free background 0.041
[9] = arabinose 100000 nM, raw OD600 reference: median of DMSO wells 0.201, cell-free background 0.041
[10] = arabinose 1000000 nM, raw OD600 reference: median of DMSO wells 0.193, cell-free background 0.041
[11] = arabinose 10000000 nM, raw OD600 reference: median of DMSO wells 0.146, cell-free background 0.041
[12] = arabinose induction (level): High, raw OD600 reference: median of DMSO wells 0.331, cell-free background 0.041
[13] = arabinose induction (level): Low, raw OD600 reference: median of DMSO wells 0.417, cell-free background 0.041
[14] = arabinose induction (level): High, raw OD600 reference: median of DMSO wells […], cell-free background 0.041
[15] = arabinose induction (level): Low, raw OD600 reference: median of DMSO wells 0.227, cell-free background 0.041
[16] = arabinose 100 nM, raw OD600 reference: median of DMSO wells 0.413, cell-free background 0.052
[17] = arabinose 10000000 nM, raw OD600 reference: median of DMSO wells […], cell-free background 0.052

SMILES | growth [1] | growth [2, 7] | growth [2, 8] | growth [2, 9] | growth [2, 10] | growth [2, 11] | growth [3, 12] | growth [3, 13] | growth [4, 14] | growth [4, 15] | growth [5] | growth [6, 16] | growth [6, 17]
CC(=O)OCC(=O)[C@@]1(O)[C@H](C)C[C@H]2[C@@H]3CCC4=CC(=O)C=C[C@]4(C)[C@@]3(F)[C@@H](O)C[C@@]21C [Dexamethasone acetate] | 0.167 ± 0.006 | 0.239 ± 0.041 | 0.226 ± 0.007 | 0.192 ± 0.017 | 0.119 ± 0.0023 | 0.1362 ± 0.00044 | 0.226 ± 0.034 | 0.356 ± 0.056 | 0.171 ± 0.017 | 0.233 ± 0.03 | 0.477 ± 0.033 | 0.396 ± 0.011 | 0.234 ± 0.018
CC1CCc2c(N3CCC(O)CC3)c(F)cc3c(=O)c(C(=O)O)cn1c23 (centres undefined) [Nadifloxacin] | 0.04253 ± 5.8e-05 | 0.04043 ± 0.00023 | 0.0418 ± 0.0029 | 0.0437 ± 0.005 | 0.03983 ± 0.00031 | 0.04117 ± 0.00023 | 0.0522 ± 0.007 | 0.0485 ± 0.0008 | 0.0495 ± 0.00066 | 0.0498 ± 0.0021 | 0.0538 ± 0.0013 | 0.0535 ± 0.00072 | 0.05197 ± 5.8e-05
CCOC(=O)[C@@](C)(N)Cc1ccc(O)c(O)c1 [Methyldopate hydrochloride] | 0.106 ± 0.0036 | 0.159 ± 0.008 | 0.185 ± 0.011 | 0.116 ± 0.0072 | 0.0901 ± 0.0019 | 0.116 ± 0.0018 | 0.163 ± 0.024 | 0.276 ± 0.13 | 0.155 ± 0.01 | 0.152 ± 0.016 | 0.469 ± 0.013 | 0.405 ± 0.021 | 0.339 ± 0.022
NCCc1c[nH]cn1 [Histamine dihydrochloride] | 0.24 ± 0.012 | 0.2947 ± 0.0029 | 0.258 ± 0.0056 | 0.192 ± 0.019 | 0.192 ± 0.011 | 0.139 ± 0.003 | 0.303 ± 0.062 | 0.403 ± 0.011 | 0.193 ± 0.015 | 0.23 ± 0.0077 | 0.501 ± 0.067 | 0.42 ± 0.011 | 0.312 ± 0.0092
C[C@](N)(Cc1ccc(O)c(O)c1)C(=O)O [Methyldopa (L,-)] | 0.241 ± 0.011 | 0.298 ± 0.0073 | 0.27 ± 0.0043 | 0.24 ± 0.021 | 0.188 ± 0.017 | 0.146 ± 0.0063 | 0.356 ± 0.044 | 0.458 ± 0.041 | 0.187 ± 0.0082 | 0.226 ± 0.022 | 0.508 ± 0.05 | 0.411 ± 0.015 | 0.345 ± 0.026
NS(=O)(=O)c1cc2c(cc1Cl)N=CNS2(=O)=O [Chlorothiazide] | 0.254 ± 0.0047 | 0.29 ± 0.0056 | 0.268 ± 0.0056 | 0.212 ± 0.021 | 0.183 ± 0.0053 | 0.1414 ± 0.00081 | 0.433 ± 0.014 | 0.447 ± 0.045 | 0.193 ± 0.006 | 0.239 ± 0.024 | 0.494 ± 0.032 | 0.403 ± 0.014 | 0.354 ± 0.0098
C[N+]1(C)CCC(OC(=O)C(O)(c2ccccc2)C2CCCC2)C1 (centres undefined) [Glycopyrrolate] | 0.223 ± 0.0096 | 0.301 ± 0.0095 | 0.267 ± 0.0065 | 0.185 ± 0.021 | 0.1866 ± 0.001 | 0.138 ± 0.0078 | 0.337 ± 0.055 | 0.425 ± 0.04 | 0.194 ± 0.025 | 0.196 ± 0.011 | 0.575 ± 0.12 | 0.408 ± 0.0092 | 0.335 ± 0.014
CC(C)NC(=N)NC(=N)Nc1ccc(Cl)cc1 [Proguanil hydrochloride] | 0.216 ± 0.0044 | 0.261 ± 0.006 | 0.275 ± 0.0087 | 0.176 ± 0.013 | 0.143 ± 0.0015 | 0.142 ± 0.0028 | 0.216 ± 0.048 | 0.31 ± 0.068 | 0.207 ± 0.03 | 0.244 ± 0.016 | 0.475 ± 0.012 | 0.422 ± 0.009 | 0.345 ± 0.019

— the supplement of paper PMC9262897, “Low-cost anti-mycobacterial drug discovery using engineered E. coli” (Nature Communications, 2022)
